For 29 compounds, Inhibition results are on record in ChEMBL document CHEMBL1157539, “Thousands of chemical starting points for antimalarial lead identification” (Nature, 2010).

Holding throughout (type): functional
In experiment [1] the test system is Plasmodium falciparum. Description: GSK_TCMDC: Inhibition of Plasmodium falciparum 3D7 in whole red blood cells, using parasite LDH activity as an index of growth. Test compounds present at 2uM.
The subject of experiment [2] is Plasmodium falciparum. Description: GSK_TCMDC: Inhibition of Plasmodium falciparum Dd2 in whole red blood cells, using parasite LDH activity as an index of growth. Test compounds present at 2uM.
For the next experiment, the system named is HepG2. Description: GSK_TCMDC: Percent inhibition of human HepG2 cell line. Test compounds present at 10uM.

`O=C(CC(=O)Nc1cc(Cl)cc(Cl)c1)Nc1cc(Cl)cc(Cl)c1`: the values for the Inhibition in the experiment with Plasmodium falciparum [1], in the experiment with Plasmodium falciparum [2] and in the experiment with HepG2 were 95%, 96% and 0%, respectively.

Consider `COc1ccc(NC(=O)CCNc2cc(C)nc(NCCc3ccccc3)n2)cc1.O=C(O)C(F)(F)F`, for which the values for the Inhibition in the experiment on Plasmodium falciparum [1], in the experiment with Plasmodium falciparum [2] and in the experiment with HepG2 were 85%, 0% and 3%, respectively.

As to `COc1ccc2c(NN=Cc3ccccc3)ccnc2c1`, the values for the Inhibition in the experiment with Plasmodium falciparum [1], in the experiment on Plasmodium falciparum [2] and in the experiment on HepG2 were 100%, 98% and 18%, respectively.

Regarding `COC(=O)c1ccc(NC(=O)c2ccc(CCN3CCC(c4nc(COCC(F)(F)F)c(-c5ccc(F)cc5)o4)CC3)cc2)cc1`, the Inhibition in the experiment with Plasmodium falciparum [1] was found to be 89%; in the experiment with Plasmodium falciparum [2], 37%; in the experiment on HepG2 it was 22%.

In the case of `Cc1ccc(F)c(OCC2CCCN(c3ccc(C(=O)NC4CC4)cn3)C2)c1` (configuration not stated), the Inhibition in the experiment with Plasmodium falciparum [1] was found to be 96%; in the experiment with Plasmodium falciparum [2] it was 94%; in the experiment with HepG2, 3%.

In the case of `CO[C@H](C)[C@H](NC(=O)[C@H](CC(C)C)[C@H](CCC(F)(F)F)N(O)C=O)C(=O)Nc1nccs1`, the Inhibition worked out at 99% in the experiment on Plasmodium falciparum [1], 96% in the experiment with Plasmodium falciparum [2] and 0% with HepG2.

In the case of `CCOc1ccc2c(=NN=Cc3c4ccccc4cc4ccccc34)cc(C)[nH]c2c1`, the Inhibition in the experiment on Plasmodium falciparum [1] is 90%; with Plasmodium falciparum [2] it was 94%; in the experiment on HepG2, 0%.

For the compound `COc1ccc(NC(=O)/C=C/c2ccccc2Cl)cc1OCCN1CCC(NCc2cccnc2)CC1`, the Inhibition is given as 100% with Plasmodium falciparum [1], 88% with Plasmodium falciparum [2] and 12% in the experiment on HepG2.

In the case of `O=C(N[C@@H](Cc1ccccc1)[C@H](O)CNC1CCOCC1)c1cc(C2CCCC2)cc(N2CCCCS2(=O)=O)c1.O=CO`, the Inhibition in the experiment on Plasmodium falciparum [1] is given as 100%; with Plasmodium falciparum [2], 98%; in the experiment on HepG2 it was 3%.

For the compound `O=C(Nc1ccccc1O)C1CCN(c2ncnc3cc(-c4ccc(F)cc4)sc23)CC1`, the Inhibition in the experiment on Plasmodium falciparum [1] came to 97%; with Plasmodium falciparum [2], 94%; in the experiment with HepG2 it was 10%.

Consider `COc1ccc2ccc(F)c(CCN3CCC(NCc4cc5c(cn4)OCCO5)CC3)c2n1.Cl`, for which the Inhibition in the experiment with Plasmodium falciparum [1] stood at 96%; with Plasmodium falciparum [2], 36%; in the experiment on HepG2, 15%.

As for `Cc1cccc(CN2CCCC3(CCN(Cc4ccccc4O)C3)C2)c1` (configuration not stated), the Inhibition is 99% in the experiment on Plasmodium falciparum [1], 76% with Plasmodium falciparum [2] and 14% in the experiment on HepG2.

For `CCOC(=O)c1c(-c2ccccc2)nc2c(sc3ccccc32)c1O`, the values for the Inhibition in the experiment with Plasmodium falciparum [1], in the experiment on Plasmodium falciparum [2] and in the experiment on HepG2 were 97%, 65% and 2%, respectively.

For `CCS(=O)(=O)c1ccc(OC)c(Nc2nccc(-c3c(-c4cccc(NC(=O)c5c(F)cccc5F)c4)nn4ncccc34)n2)c1`, the figures for the Inhibition in the experiment with Plasmodium falciparum [1], with Plasmodium falciparum [2] and with HepG2 were 87%, 88% and 27%, respectively.

As to `CO/C(=C/C=C/c1cc2cc(Cl)c(Cl)cc2[nH]1)C(=O)NC1CC(C)(C)N(C)C(C)(C)C1`, the Inhibition with Plasmodium falciparum [1] was 99%; in the experiment with Plasmodium falciparum [2] it was 85%; in the experiment on HepG2 it was 58%.

As for `Cc1cc(=NN=Cc2ccc(F)cc2)c2cc(C(F)(F)F)ccc2[nH]1`, the figures for the Inhibition with Plasmodium falciparum [1], in the experiment with Plasmodium falciparum [2] and in the experiment with HepG2 were 100%, 99% and 2%, respectively.

For `COc1ccc2cc(-c3nc(-c4c(Cl)cccc4Cl)[nH]c3-c3ccnc(NCCC4CCCN4C)c3)ccc2c1.O=C(O)C(F)(F)F` (configuration not stated), the Inhibition worked out at 100% in the experiment with Plasmodium falciparum [1], 82% in the experiment on Plasmodium falciparum [2] and 11% in the experiment with HepG2.

Take `CCCCNS(=O)(=O)c1ccc(NC(=O)c2cc([N+](=O)[O-])ccc2Cl)cc1`: the Inhibition was 92% in the experiment with Plasmodium falciparum [1], 47% with Plasmodium falciparum [2] and 12% in the experiment with HepG2.

In the case of `CCN1CCN(c2cc(C)c3cc(NC(=O)c4cc(OC)cc(OC)c4)ccc3n2)CC1`, the Inhibition with Plasmodium falciparum [1] is recorded as 100%; in the experiment on Plasmodium falciparum [2] it was 90%; with HepG2, 0%.

For the compound `CC[C@@H]([C@@H](CC(C)C)C(=O)N[C@@H](CCCCNC(=O)OCc1ccccc1)C(=O)Nc1ccccn1)N(O)C=O`, the figures for the Inhibition with Plasmodium falciparum [1], with Plasmodium falciparum [2] and in the experiment with HepG2 were 98%, 99% and 0%, respectively.

Turning to `COc1ccc2nccc(C(=O)NC3CCC(CCN4CCc5cc(C#N)ccc5C4)CC3)c2c1.Cl` (configuration not stated), the Inhibition was 97% in the experiment with Plasmodium falciparum [1], 1% in the experiment with Plasmodium falciparum [2] and 12% in the experiment with HepG2.

Turning to `Cc1cccc2nc(-c3cccc(-c4cccc(NC(=O)Nc5ccsc5)c4)c3)[nH]c12`, the Inhibition is 100% in the experiment on Plasmodium falciparum [1], 41% with Plasmodium falciparum [2] and 15% in the experiment with HepG2.

Turning to `O=c1cc(NCCCNC(c2ccccc2)c2ccc(Cl)c(Cl)c2)[nH]c2ccccc12` (configuration not stated), the Inhibition amounted to 89% with Plasmodium falciparum [1], 94% with Plasmodium falciparum [2] and 13% in the experiment on HepG2.

On to `CCCCOc1ccc(N2C(N)=NC(N)=NC2(C)C)cc1.Cl`, for which the Inhibition in the experiment on Plasmodium falciparum [1] was determined as 97%; in the experiment with Plasmodium falciparum [2], 3%; with HepG2, 16%.

Consider `CC(=O)Nc1cccc(NC(=O)CSc2ccc(-c3nc4ccccc4[nH]3)cn2)c1`, for which the results for the Inhibition with Plasmodium falciparum [1], in the experiment with Plasmodium falciparum [2] and in the experiment with HepG2 were 97%, 73% and 22%, respectively.

As for `COc1cccc(C(C)(C)NC[C@@H](O)[C@H](Cc2ccccc2)NC(=O)c2cc(C3CCCC3)cc(N3CCCCS3(=O)=O)c2F)c1.O=CO`, the Inhibition in the experiment on Plasmodium falciparum [1] worked out at 99%; in the experiment on Plasmodium falciparum [2] it was 99%; in the experiment with HepG2, 16%.

On to `Cc1c(C)n(Cc2ccccc2)c2ncnc(OC3CCN(CC(=O)NCC4CC4)CC3)c12`, for which the figures for the Inhibition with Plasmodium falciparum [1], in the experiment with Plasmodium falciparum [2] and in the experiment with HepG2 were 92%, 79% and 17%, respectively.

`O=C(Nc1ccc(Cl)cc1)c1cc(Cl)ccc1NC(=O)C1(c2ccc(Cl)cc2)CCCC1`: the Inhibition in the experiment on Plasmodium falciparum [1] stood at 85%; in the experiment on Plasmodium falciparum [2], 29%; with HepG2 it was 13%.

Take `CC(C)COc1ccc(Cl)cc1Cc1ccc(-c2nc3ccc(Br)cc3[nH]2)o1.Cl`: the Inhibition was found to be 80% in the experiment on Plasmodium falciparum [1], 75% in the experiment with Plasmodium falciparum [2] and 19% in the experiment with HepG2.
